# From PubChem BioAssay AID639 (Emory University Molecular Libraries Screening Center, 2007)
# Screen size: about 86,000 compounds; about 1,200 (1.4%) were called active. Shown is part of a subset that was picked to be rich in actives. Values without a mark were called inactive. Cut-off read from the data, not from the text of the source: active = activity above about 200%; inactive = the rest.
# Biological target: Estrogen receptor (Homo sapiens) (UniProt P03372)
# Assay: enhancers of ERα–SRC-1 coactivator binding, primary screen, biochemical, TR-FRET, ERα LBD, low estradiol (AID 639);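 note: binding measured in presence of low estradiol as agonist stimulus; 0% = peptide alone without receptor and 100% = receptor with peptide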
# Details: TR-FRET ERalpha-LBD/SRC-Cy5 coactivator binding, 2 h; at 25.6 µM; stronger effect = higher value; 100 = basal binding, no effect
# Estrogen receptor (Homo sapiens), sequence (P03372 whole entry, looked up, the tested form may be a part): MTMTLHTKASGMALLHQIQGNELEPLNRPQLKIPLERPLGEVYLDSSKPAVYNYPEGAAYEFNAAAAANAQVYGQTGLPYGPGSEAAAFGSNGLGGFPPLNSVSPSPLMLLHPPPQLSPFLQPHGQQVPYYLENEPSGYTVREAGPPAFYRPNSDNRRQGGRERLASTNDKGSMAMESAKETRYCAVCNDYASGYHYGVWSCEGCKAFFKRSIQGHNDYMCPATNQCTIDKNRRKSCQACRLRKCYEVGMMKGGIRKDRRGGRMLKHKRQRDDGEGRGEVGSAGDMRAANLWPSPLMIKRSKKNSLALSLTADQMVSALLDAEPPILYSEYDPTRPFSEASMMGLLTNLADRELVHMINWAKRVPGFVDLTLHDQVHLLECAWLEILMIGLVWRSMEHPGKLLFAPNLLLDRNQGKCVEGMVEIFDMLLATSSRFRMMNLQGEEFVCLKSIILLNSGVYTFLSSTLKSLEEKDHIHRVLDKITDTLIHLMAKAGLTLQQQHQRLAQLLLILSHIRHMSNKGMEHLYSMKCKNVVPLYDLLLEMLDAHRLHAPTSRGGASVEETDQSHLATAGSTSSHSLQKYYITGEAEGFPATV
row,Compound,coactivator binding (% of control)
1,CCOc1ccc(CNC(=O)C2CCC(=O)N2C2CCCC2)cc1OC (configuration not stated),131%
2,CCN(CC)C(=O)CSc1nnc(CNc2ccc(F)cc2)n1Cc1ccco1,86.8%
3,Cc1cc(C)c2c(n1)nn1c(N3CCN(c4cccc(Cl)c4)CC3)cc(C)nc21,169%
4,CCN1CCN(c2ncnc3c2oc2nc(C)c4c(c23)CC(C)(C)OC4)CC1,95.8%
5,CCS(=O)(=O)c1ccc2oc(SCC(=O)N3c4ccccc4CC3C)nc2c1 (configuration not stated),98%
6,c1ccc(-c2noc(-c3cccs3)n2)nc1,118%
7,CNC(=S)N1N=C(c2ccccc2)CC1c1ccc(Br)cc1 (configuration not stated),171%
8,Cc1ccc(C)c(N2C(=O)CS/C2=N\NC(=O)c2ccccc2Cl)c1,102%
9,CCCCCN1CC(O)=C(c2ccccc2)C1=N,30.5%
10,C/C(=N\NC(=O)c1ccc(C)cc1)C1C(=O)c2ccccc2C1=O,71.8%
11,CCOc1cc2[nH]c(=S)n(Cc3ccc(C(=O)NCCOC)cc3)c(=O)c2cc1OCC,163%
12,CC(=O)c1ccc(-n2nnnc2SCC(=O)N2CCN(C(=O)c3ccco3)CC2)cc1,102%
13,CC(C)N1C(=S)SC(C)(C)C1n1oc(=O)n(-c2ccc(Cl)c(Cl)c2)c1=O (configuration not stated),113%
14,COc1ccc(C(=O)N2CC3(C)CC2CC(C)(C)C3)cc1OC (configuration not stated),118%
15,CC1CCc2c(sc3nc4n(c(=O)c23)CCS4)C1 (configuration not stated),96.2%
16,CC1(C)CC(=O)C=C(N2CCCC2)C1,101%
17,Cc1cc(NC(=O)CSc2nc(C(C)C)nc3sc4c(c23)CCC(C)C4)no1 (configuration not stated),269% [fluorescence artefact?] (active)
18,Cn1c(=O)c2c(ncn2CC(COCc2ccccc2Cl)OCc2ccccc2Cl)n(C)c1=O (configuration not stated),112%
19,COc1ccc(N2CCN(Cc3ccc(Br)s3)CC2)cc1,108%
20,O=C(Nc1cccc(-c2nc3ncccc3o2)c1)c1ccco1,108%
21,CCn1c(SCC(=O)NCC2CCCO2)nc2cc(S(=O)(=O)N3CCCCC3)ccc21 (configuration not stated),88.2%
22,COCCNC(=O)C(c1ccc(C)o1)N(Cc1cccs1)C(=O)c1snc(C(N)=O)c1N (configuration not stated),117%
23,CCOc1ccccc1NC(=O)C1CCCN(C(=O)Nc2ccccc2)C1 (configuration not stated),92.4%

row,Compound,coactivator binding (% of control)
1,CC(=O)Nc1ccc(NC(=O)c2sc3nc4c(c(-c5ccc(C)cc5)c3c2N)CCC4)cc1,1100% [fluorescence artefact?] (active)
2,Cc1cc(=O)oc2cc(OCC3CC(c4ccccc4Cl)=NO3)ccc12 (configuration not stated),117%
3,COc1ccc(-n2ncc3c(N4CCCc5ccccc54)ncnc32)cc1,97.2%
4,Cc1cccc(-n2ncc3c(N4CCc5ccccc54)ncnc32)c1,137%
5,CCOC(=O)c1cnc(-n2nc(C)cc2C)nc1-n1nc(C)cc1C,116%
6,CC1Cc2ccccc2N1C(=O)CSc1nnc(-c2ccc(S(=O)(=O)N3CCCCC3)cc2)o1 (configuration not stated),304% (active)
7,CCOC(=O)c1cnc(-n2nc(C)cc2C)nc1Nc1cccc(C(C)=O)c1,868% [fluorescence artefact?] (active)
8,NC(=O)c1sc2nc3c(c(-c4ccccc4)c2c1N)CCC3,80.3%
9,C/C(O)=C\c1nc(=O)c2c(C)cc(C)nc2n1-c1ccccc1,297% [fluorescence artefact?] (active)
10,O=C(CSc1nnc(-c2ccc(NS(=O)(=O)c3ccccc3)cc2)o1)NCC1CCCO1 (configuration not stated),103%
11,O=C(Nc1nc2cc3c(cc2s1)OCCO3)c1cccc(S(=O)(=O)N2CCOCC2)c1,122%
12,CN(C)c1ccnc2sc3c(=O)n(-c4ccc(Cl)cc4)cnc3c12,162%
13,COCCNC(=O)Cn1cc(C(=O)c2cccs2)c2ccccc21,102%
14,CCOc1ccccc1C1C(C(=O)OC)=CN(C)C=C1C(=O)OC,93.7%
15,CCCn1c(SCC(=O)Nc2cccc(C(=O)OCC)c2)nnc1-c1ccoc1C,97.2%
16,COc1ccc(-n2ncc3c(N4CCc5ccccc54)ncnc32)cc1,200% [fluorescence artefact?] (active)
17,CCOc1cccc(NC(=O)CC#N)c1,101%
18,COc1ccccc1NC(=O)CSc1nc2sc(C)c(C)c2c(=O)n1Cc1ccco1,225% (active)
19,CCc1ccc(NC(=O)CSc2nnc(-c3cnccn3)n2Cc2ccco2)cc1,148%
20,CCOc1cccc(NC(=O)Cn2nc(-c3ccc4c(c3)OCCO4)ccc2=O)c1,214% (active)
21,COc1ccc(CN(C(=O)CSc2nnc(-c3ccc(OC)c(OC)c3)o2)c2ccc(F)cc2)cc1,95.1%
22,COc1ccc2c(c1)cc1n2CCN=C1NN,90.7%
23,Cc1cc(C)nc(-n2nc(C)cc2NC(=O)c2ccc(Br)o2)n1,427% (active)

row,Compound,coactivator binding (% of control)
1,CCOC(=O)Cc1csc(NC(=O)CSc2nnc(-c3cccnc3)n2Cc2ccco2)n1,114%
2,Cc1ccc(NC(=S)NC(NC(=O)Cc2cccc3ccccc23)C(Cl)(Cl)Cl)cc1 (configuration not stated),77.9%
3,CC(N)C12CC3CC(CC(O)(C3)C1)C2 (configuration not stated),105%
4,CCCCCN1CC(O)=C(c2nc(-c3ccc(Cl)cc3)cs2)C1=N,293% [fluorescence artefact?] (active)
5,Cc1ccc(-c2csc(SCC(=O)Nc3cc(C)on3)n2)cc1,98.5%
6,COCCn1c(SCc2nnc(-c3ccc(OC)c(OC)c3)o2)nc2sc3c(c2c1=O)CCC3,94.4%
7,O=C(CSc1nnc(-c2cnccn2)n1Cc1ccco1)c1ccc(Cl)c(Cl)c1,137%
8,Cc1c(-c2ccccc2)nc(N)c(C#N)c1-c1cccs1,155%
9,CCOc1ccc(NC(=O)Nc2cc(C)on2)cc1,107%
10,CCOCCCNC(=O)C(NC(=O)c1ccc(=O)[nH]c1)c1ccc(C)cc1 (configuration not stated),107%
11,CCOc1nc(-c2ccc(OC)cc2)ccc1-c1noc(-c2cc(OC)c(OC)c(OC)c2)n1,239% (active)
12,COc1ccc(C2CC(c3cccs3)=Nc3ccccc3S2)cc1OC (configuration not stated),94.7%
13,C=CCn1c(SCc2c(C)noc2C)nc2sc3c(c2c1=O)CCC(C)C3 (configuration not stated),93.6%
14,O=C(CN1CCCCC1)N1c2ccccc2Sc2ccc(C(F)(F)F)cc21,113%
15,CCn1c(=O)cc(OCC(=O)NCCCN2CCN(c3cccc(Cl)c3)CC2)c2ccccc21,107%
16,O=S(=O)(NC1CCCCC1)c1ccc(F)c2ccccc12,91.4%
17,CCSc1nc(-c2ccc(OC)cc2)cc(-c2ccc(OC)cc2)c1C#N,371% [fluorescence artefact?] (active)
18,N#CCSc1nc2ccccc2c(=O)n1-c1ccccc1,100%
19,COc1ccc(C(C)=O)cc1CN1C(=O)NC2(CCCCC2C)C1=O (configuration not stated),128%
20,COc1ccc(CCn2c(=N)c(C(=O)NCc3ccco3)cc3c(=O)n4cccc(C)c4nc32)cc1,92.3%
21,CCN(CC)C(=O)CSc1ncnc2c1cnn2-c1ccccc1,117%
22,O=C(c1cc2c(s1)CCC2)N1CCN(c2ccccc2)CC1,19.5%
23,CC(C)c1nc(-c2ccccn2)no1,105%

row,Compound,coactivator binding (% of control)
1,Cc1nc(SCC(=O)Nc2cc(C)on2)c2c3c(sc2n1)CCCC3,128%
2,Cc1cc(NC(=O)CCC(=O)N(CC(=O)NCC2CCCO2)c2ccccc2C)no1 (configuration not stated),101%
3,CCOc1ccc2cc(C#N)c(SCC(=O)OC)nc2c1,260% [fluorescence artefact?] (active)
4,N#C/C(=C1\CCCN1)c1nc(-c2ccccc2)cs1,116%
5,Cc1ccc(-n2nc3cc(Cl)c(NC(=O)c4ccco4)cc3n2)cc1,112%
6,CCOC(=O)c1nnn(-c2nonc2OC)c1-c1ccccc1,102%
7,Cn1c(C(=O)NCCCN2CCN(c3cccc(Cl)c3)CC2)cc2c(=O)n(C)c3ccccc3c21,132%
8,COc1ccc(CC(=O)Nc2ccc(-c3nnc(-c4ccc(C)cc4)o3)cc2)cc1,359% [fluorescence artefact?] (active)
9,CCN(CC)C(=O)CSc1nnc(-c2cccc(OC)c2)o1,105%
10,Cc1ccc(C)c(NC2=NCC(=O)N2c2ccc3c(c2)OCCO3)c1,103%
11,COc1ccc(OC(C)C(=O)Nc2cccnc2)cc1 (configuration not stated),102%
12,O=C(NCc1ccco1)c1cc(-c2cccnc2)nc2ccc(Cl)cc12,128%
13,COc1ccc(C(=O)Cn2nnc(-c3ccc(N4CCOCC4)cc3)n2)cc1OC,240% (active)
14,CCOCc1nnc(NC(=O)CSc2ccc(C)cc2)s1,102%
15,CC(=O)Nc1ccc(S(=O)(=O)NCCc2ccccc2)cc1,98.9%
16,O=C1/C(=C/c2cccs2)CCc2ccccc21,66.3%
17,CCC(C(=O)NC1CCCC1)N(C(=O)c1snc(C(N)=O)c1N)c1ccc2c(c1)OCCO2 (configuration not stated),244% [fluorescence artefact?] (active)
18,Cc1cc(C)n(-c2nc(SCC(=O)N3CCCC3)c3c4c(sc3n2)CCCC4)n1,93.8%
19,Cc1cccc2cc(C#N)c(N3CCCC3)nc12,109%
20,N=c1c2c3c(sc2nc2n1CCCCC2)CCCC3,113%
21,CCC(c1nnnn1C1CCCC1)N1CCN(C(=O)c2ccco2)CC1 (configuration not stated),240% [fluorescence artefact?] (active)
22,Cc1cccc(N(C(=O)c2ccc(CN3CCOCC3)o2)C(C(=O)NC2CCCCC2)c2ccc(F)cc2)c1 (configuration not stated),114%
23,COc1ccc(C2(CNC(=O)C(c3ccccc3)c3ccccc3)CCOCC2)cc1OC,103%
